# Reference: the antibiotic and cytotoxicity screens of Wong et al. (2023)
# The whole screen tested about 39,000 compounds, of which about 1,500 (3.8%) were called active. The entries come from a sample that favours actives as a whole.
# Test system: HSkMC (human skeletal muscle cells)
# Test: cytotoxicity call (relative viability < 0.9)
# Conditions: 10 µM
row,SMILES,cytotoxicity call
1,C=CC1=C(C)c2cc3[nH]c(cc4nc(cc5[nH]c(cc1n2)c(C)c5CCC(=O)O)C(CCC(=O)O)=C4C)c(C)c3C=C,inactive
2,COCC#Cc1ccc2c(c1)O[C@@H](CN(C)Cc1ccc3c(c1)OCO3)[C@H](C)CN([C@@H](C)CO)S2(=O)=O,inactive
3,C[C@H]1CN([C@@H](C)CO)C(=O)c2c(c3ccccc3n2C)-c2ccccc2CO[C@H]1CN(C)C(=O)c1ccc(F)cc1,inactive
4,C[C@@H]1CCCCO[C@H](CN(C)C(=O)c2ccncc2)[C@@H](C)CN([C@H](C)CO)C(=O)c2cc(NC(=O)CCCCCC(=O)Nc3ccccc3N)ccc2O1,inactive
5,CC(C)NC(=O)Nc1ccc2c(c1)C(=O)N([C@H](C)CO)C[C@@H](C)[C@H](CN(C)S(C)(=O)=O)OCCCC[C@@H](C)O2,inactive
6,C[C@H](CO)N1C[C@H](C)[C@@H](CN(C)C(=O)Nc2ccc(-c3ccccc3)cc2)OCc2ccccc2-c2ccccc2C1=O,inactive
7,C[C@H]1CN([C@@H](C)CO)C(=O)Cc2cc(NC(=O)Nc3ccc(C(F)(F)F)cc3)ccc2O[C@@H]1CN(C)C(=O)Nc1ccc(C(F)(F)F)cc1,inactive
8,C[C@@H]1CN([C@@H](C)CO)C(=O)c2cc(C#Cc3ccccc3F)cnc2O[C@@H]1CN(C)C(=O)Cc1ccncc1,inactive
9,O=C(O)CCNC(=O)c1cncc(O)c1,inactive
10,C[C@@H]1CN([C@@H](C)CO)C(=O)c2cc(NC(=O)Nc3cccc4ccccc34)ccc2O[C@@H](C)CCCCO[C@H]1CN(C)Cc1ccc2c(c1)OCO2,active
11,C[C@H]1CN([C@@H](C)CO)C(=O)Cc2cc(NC(=O)Nc3ccc(C(F)(F)F)cc3)ccc2O[C@H]1CN(C)Cc1ccc(Oc2ccccc2)cc1,active
12,C=CC(=O)N[C@@H]1c2ccccc2C[C@@H]1O,inactive
13,CC1=CC[C@H](C(C)(C)O)CC1,inactive
14,C[C@@H]1CN([C@H](C)CO)C(=O)c2cc(NC(=O)Nc3ccc(F)cc3)ccc2O[C@@H](C)CCCCO[C@H]1CN(C)Cc1ccc(Cl)c(Cl)c1,active
15,C[C@H]1CN([C@@H](C)CO)C(=O)Cc2cc(NC(=O)CCCCCC(=O)Nc3ccccc3N)ccc2O[C@H]1CN(C)S(C)(=O)=O,inactive
16,Cc1noc(C)c1NC(=O)N(C)C[C@@H]1OCCCC[C@H](C)Oc2ccc(NS(=O)(=O)c3ccc(F)cc3)cc2C(=O)N([C@H](C)CO)C[C@@H]1C,inactive
17,COc1c(C)cnc2c1c(=O)n(CC(N)=O)c(=O)n2C,inactive
18,C[C@H](CO)N1C[C@H](C)[C@H](CN(C)CC2CC2)OCCCC[C@H](C)Oc2ccc(NS(=O)(=O)c3ccc(Cl)cc3)cc2C1=O,inactive
19,Cc1ccc(S(=O)(=O)Oc2ccc(/N=N/c3ccc(-c4ccc(/N=N/c5c(O)ccc6cc(S(=O)(=O)O)cc(S(=O)(=O)O)c56)c(C)c4)cc3C)cc2)cc1,inactive
20,C[C@@H]1CCCCO[C@H](CN(C)Cc2ccc(C(F)(F)F)cc2)[C@@H](C)CN([C@H](C)CO)C(=O)c2cc(NC(=O)Nc3ccc(C(F)(F)F)cc3)ccc2O1,inactive
21,NC(=O)CSc1ccccn1,inactive
22,COc1ccc(S(=O)(=O)Nc2ccc3c(c2)C(=O)N([C@@H](C)CO)C[C@@H](C)[C@H](CN(C)Cc2ccc(C(F)(F)F)cc2)OCCCC[C@H](C)O3)cc1,active

row,SMILES,cytotoxicity call
1,C[C@@H]1CN([C@H](C)CO)C(=O)c2cc(NC(=O)Nc3ccc4c(c3)OCO4)ccc2O[C@@H](C)CCCCO[C@H]1CN(C)S(=O)(=O)c1cccs1,inactive
2,Cc1ccc(S(=O)(=O)N(C)C[C@H]2Oc3ccc(NC(=O)Nc4cccc5ccccc45)cc3C(=O)N([C@H](C)CO)C[C@@H]2C)cc1,inactive
3,C[C@H](CO)N1C[C@H](C)[C@H](CN(C)Cc2ccccc2)OCCCC[C@H](C)Oc2ccc(NC(=O)Nc3ccc(C(F)(F)F)cc3)cc2C1=O,active
4,COc1ccc(NC(=O)N(C)C[C@@H]2OCCCC[C@@H](C)Oc3ccc(NC(=O)Cc4ccccc4)cc3C(=O)N([C@@H](C)CO)C[C@H]2C)cc1,inactive
5,C[C@H]1CN([C@@H](C)CO)C(=O)c2cccc(NC(=O)Nc3ccc(C(F)(F)F)cc3)c2O[C@H]1CN(C)S(=O)(=O)c1ccc(Cl)cc1,active
6,NCc1nncn1-c1ccccc1,inactive
7,Cc1noc(C)c1NC(=O)Nc1ccc2c(c1)C(=O)N([C@H](C)CO)C[C@H](C)[C@@H](CN(C)C(=O)Nc1ccc3c(c1)OCO3)OCCCC[C@H](C)O2,inactive
8,Cc1[nH]c(=O)[nH]c(=O)c1S(=O)(=O)N1CCC[C@H](C(=O)NCCc2c[nH]c3ccc(F)cc23)C1,inactive
9,C[C@H](CO)N1C[C@H](C)[C@@H](CN(C)Cc2ccc(-c3ccccc3)cc2)Oc2c(NC(=O)c3nc4ccccc4s3)cccc2C1=O,inactive
10,Cc1noc(C)c1NC(=O)N(C)C[C@H]1OCCCC[C@H](C)Oc2ccc(NS(=O)(=O)c3ccc(F)cc3)cc2C(=O)N([C@@H](C)CO)C[C@H]1C,inactive
11,C[C@H](CO)N1C[C@H](C)[C@@H](CN(C)Cc2ccc3c(c2)OCO3)Oc2ccc(NC(=O)Nc3ccc(C(F)(F)F)cc3)cc2C1=O,active
12,O=C(CCCN1CCC(O)(c2ccc(Br)cc2)CC1)c1ccc(F)cc1,inactive
13,COc1cccc(S(=O)(=O)Nc2ccc3c(c2)[C@@H]2C[C@H](CC(=O)NCC(F)(F)F)O[C@H](CO)[C@@H]2O3)c1,inactive
14,C[C@@H]1CC=CC[C@H](c2ccc3c(c2)OCO3)NC(=O)[C@@H](Cc2ccccc2)N(C)C(=O)c2ccccc2O1,inactive
15,O=C(C[C@@H]1CC=CC[C@@H](NC(=O)OCC2c3ccccc3-c3ccccc32)C(=O)OC[C@@H](Cc2ccccc2)NC1=O)N[C@@H](CO)Cc1ccccc1,inactive
16,CCOCCCNc1nc2c([nH]1)c(=O)n(C)c(=O)n2C,inactive
17,C[C@H](CO)N1C[C@H](C)[C@H](CN(C)C(=O)Nc2ccccc2)Oc2c(NC(=O)C3CCOCC3)cccc2C1=O,inactive
18,C[C@@H]1CN([C@@H](C)CO)C(=O)Cc2cc(NC(=O)Nc3ccc(C(F)(F)F)cc3)ccc2O[C@@H]1CN(C)CC1CCCCC1,inactive
19,C[C@@H]1CN([C@@H](C)CO)C(=O)c2cc(NC(=O)Nc3ccc(C(F)(F)F)cc3)ccc2O[C@@H](C)CCCCO[C@@H]1CN(C)S(=O)(=O)c1cn(C)cn1,inactive
20,Cc1noc(C)c1S(=O)(=O)Nc1ccc2c(c1)C(=O)N([C@H](C)CO)C[C@H](C)[C@@H](CN(C)Cc1ccc(C(F)(F)F)cc1)OCCCC[C@@H](C)O2,inactive
21,N[C@@H](CC(=O)Nc1ccc(Cl)cc1)C(=O)O,inactive
22,C[C@@H]1CCCCO[C@H](CN(C)CC2CC2)[C@H](C)CN([C@@H](C)CO)C(=O)c2cc(NC(=O)Nc3cccc4ccccc34)ccc2O1,inactive

row,SMILES,cytotoxicity call
1,C[C@@H]1CN([C@H](C)CO)C(=O)Cc2cc(NC(=O)Cc3ccccc3)ccc2O[C@@H]1CN(C)Cc1ccc(C(F)(F)F)cc1,inactive
2,C[C@@H]1CN([C@@H](C)CO)C(=O)c2cccc(N(C)C)c2O[C@H]1CN(C)S(=O)(=O)c1ccc(Cl)cc1,inactive
3,Cc1ccc(-c2cnc3c(c2)C(=O)N([C@@H](C)CO)C[C@H](C)[C@@H](CN(C)C(=O)Cc2ccncc2)O3)cc1,inactive
4,C[C@H](CO)N1C[C@H](C)[C@@H](CN(C)S(=O)(=O)c2cn(C)cn2)Oc2cc(C3=CCCC3)ccc2S1(=O)=O,inactive
5,C[C@@H]1CCCCO[C@H](CN(C)S(C)(=O)=O)[C@@H](C)CN([C@H](C)CO)C(=O)c2cc(NS(=O)(=O)c3ccc(F)cc3)ccc2O1,inactive
6,O=c1[nH][nH]c(=S)n1C1CC1,inactive
7,COc1ccccc1-c1ccc2c(c1)O[C@@H](CN(C)S(=O)(=O)c1ccccc1)[C@H](C)CN([C@@H](C)CO)S2(=O)=O,inactive
8,O=C(Nc1ccc(Cl)cc1)Nc1ccc(Cl)c(Cl)c1,active
9,C[C@H](CO)N1C[C@H](C)[C@H](CN(C)Cc2ccc(C(=O)O)cc2)Oc2ccc(NC(=O)Nc3ccc(C(F)(F)F)cc3)cc2CC1=O,inactive
10,O=C(C[C@@H]1CC[C@H]2[C@@H](COC[C@H](O)CN2S(=O)(=O)c2ccccc2)O1)NCCN1CCCC1,inactive
11,COc1ccc(NC(=O)N(C)C[C@@H]2Oc3ccc(NC(=O)Cn4cnnn4)cc3CC(=O)N([C@H](C)CO)C[C@H]2C)cc1,inactive
12,C=C1c2cccc(O)c2C(=O)C2=C(O)[C@]3(O)C(O)=C(C(N)=O)C(=O)[C@@H](N(C)C)[C@@H]3[C@@H](O)[C@H]12,inactive
13,C[C@H](CO)N1C[C@H](C)[C@@H](CN(C)S(=O)(=O)c2cccs2)Oc2ccc(NS(=O)(=O)c3cccs3)cc2CC1=O,inactive
14,C/C(=N\N)c1ccc2ccccc2c1,inactive
15,Nc1nc(Cl)nc2c1ncn2[C@H]1C[C@H](O)[C@@H](CO)O1,active
16,C[C@H](O)C#Cc1cnc2c(c1)C(=O)N([C@@H](C)CO)C[C@@H](C)[C@@H](CN(C)C(=O)Nc1ccc(C(F)(F)F)cc1)O2,inactive
17,CCO[C@H]1OC(C(=O)N2CCN(C)CC2)=C[C@@H](c2coc3ccccc3c2=O)[C@@H]1CCCOC(=O)NCCCCCC(=O)NO,inactive
18,C(=N\c1nnc2nc[nH]n12)/c1ccco1,inactive
19,C[C@@H]1CN([C@@H](C)CO)S(=O)(=O)c2ccc(-c3cncnc3)cc2O[C@@H]1CN(C)C(=O)C1CCCCC1,inactive
20,C[C@@H]1CN([C@H](C)CO)C(=O)c2cccc(NC(=O)Nc3ccc(F)cc3)c2O[C@@H]1CN(C)Cc1ccc(-c2ccccc2)cc1,inactive
